# Measurements taken from PubChem BioAssay AID1159580 (chemical genetic matrix, 2015).
# Screen size: about 5,500 compounds; about 2,000 (36%) were called active. Roughly 18% stayed inconclusive and do not appear here. The list shows a part of the results. Unmarked numbers belong to inactive results. No stated cut-off is given here; in the data, active means normalized growth mostly below about 0.91 (no sharp cut-off); inconclusive means no clear call, values can overlap the other calls; inactive means mostly above about 0.92.
# Assay: chemical genetic growth profiling, strain panel (AID 1159580);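 further: tested at 20 µM; growth read once vehicle control cultures reached saturation at 30 °C; 1 = growth at the plate median or of vehicle wells; lower values mean less growth of the strain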
# Conditions: growth OD
smiles,measurement,setting,value
COc1ccc2c(c1)OC1(O)COc3cc(OC)c(OC)cc3C1=C2 (configuration not stated),normalized growth,"S. cerevisiae deletion strains, locus YJR075W, strain HOC1, hits give low values",0.956
same,normalized growth,"S. cerevisiae deletion strains, locus YKL009W, strain mrt4, hits give low values",0.965
same,normalized growth,"S. cerevisiae deletion strains, locus YKL068W, hits give low values",0.99
same,normalized growth,"S. cerevisiae deletion strains, locus YKL085W, strain MDH1 (second series), hits give low values",0.98
same,normalized growth,"S. cerevisiae deletion strains, locus YKL085W, strain MDH1, hits give low values",0.98
same,normalized growth,"S. cerevisiae deletion strains, locus YKL160W, strain elf1, hits give low values",1
same,normalized growth,"S. cerevisiae deletion strains, locus YKL190W, strain CNB1, hits give low values",1.01
same,normalized growth,"S. cerevisiae deletion strains, locus YKR001C, strain vps1, hits give low values",0.949
same,normalized growth,"S. cerevisiae deletion strains, locus YKR026C, strain gcn3, hits give low values",0.974
same,normalized growth,"S. cerevisiae deletion strains, locus YKR091W, strain srl3, hits give low values",0.979
same,normalized growth,"S. cerevisiae deletion strains, locus YLL001W, strain dnm1, hits give low values",0.944
same,normalized growth,"S. cerevisiae deletion strains, locus YLL026W, hits give low values",0.985
same,normalized growth,"S. cerevisiae deletion strains, locus YLL041C, strain sdh2, hits give low values",0.987
same,normalized growth,"S. cerevisiae deletion strains, locus YLR027C, strain aat2, hits give low values",0.985
same,normalized growth,"S. cerevisiae deletion strains, locus YLR039C, strain RIC1, hits give low values",0.974
same,normalized growth,"S. cerevisiae deletion strains, locus YLR058C, strain SHM2, hits give low values",1
same,normalized growth,"S. cerevisiae deletion strains, locus YLR102C, strain apc9, hits give low values",0.99
same,normalized growth,"S. cerevisiae deletion strains, locus YLR113W, strain HOG1, hits give low values",0.939
same,normalized growth,"S. cerevisiae deletion strains, locus YLR221C, strain rsa3, hits give low values",0.96
same,normalized growth,"S. cerevisiae deletion strains, locus YLR258W, strain gsy2, hits give low values",0.986
same,normalized growth,"S. cerevisiae deletion strains, locus YLR262C, strain YPT6 (second series), hits give low values",0.926
same,normalized growth,"S. cerevisiae deletion strains, locus YLR262C, strain YPT6, hits give low values",0.961
same,normalized growth,"S. cerevisiae deletion strains, locus YLR268W, strain sec22, hits give low values",0.96
same,normalized growth,"S. cerevisiae deletion strains, locus YLR320W, strain mms22, hits give low values",0.925
same,normalized growth,"S. cerevisiae deletion strains, locus YLR330W, strain CHS5, hits give low values",0.997
same,normalized growth,"S. cerevisiae deletion strains, locus YLR342W, strain FKS1 (second series), hits give low values",0.91
same,normalized growth,"S. cerevisiae deletion strains, locus YLR342W, strain FKS1, hits give low values",0.976
same,normalized growth,"S. cerevisiae deletion strains, locus YLR357W, strain rsc2, hits give low values",0.983
same,normalized growth,"S. cerevisiae deletion strains, locus YLR370C, strain arc18, hits give low values",0.985
same,normalized growth,"S. cerevisiae deletion strains, locus YLR371W, strain rom2, hits give low values",0.99
same,normalized growth,"S. cerevisiae deletion strains, locus YLR384C, strain iki3, hits give low values",0.985
same,normalized growth,"S. cerevisiae deletion strains, locus YLR418C, strain cdc73, hits give low values",0.955
same,normalized growth,"S. cerevisiae deletion strains, locus YML016C, strain PPZ1, hits give low values",1.01
same,normalized growth,"S. cerevisiae deletion strains, locus YML032C, strain rad52, hits give low values",0.957
same,normalized growth,"S. cerevisiae deletion strains, locus YML120C, strain ndi1, hits give low values",0.989
same,normalized growth,"S. cerevisiae deletion strains, locus YML124C, strain tub3, hits give low values",0.986
same,normalized growth,"S. cerevisiae deletion strains, locus YMR058W, strain fet3, hits give low values",0.978
same,normalized growth,"S. cerevisiae deletion strains, locus YMR078C, strain ctf18, hits give low values",0.98
same,normalized growth,"S. cerevisiae deletion strains, locus YMR125W, strain sto1, hits give low values",0.985
same,normalized growth,"S. cerevisiae deletion strains, locus YMR129W, hits give low values",0.977
same,normalized growth,"S. cerevisiae deletion strains, locus YMR205C, strain PFK2, hits give low values",0.954
same,normalized growth,"S. cerevisiae deletion strains, locus YMR223W, strain ubp8, hits give low values",0.951
same,normalized growth,"S. cerevisiae deletion strains, locus YMR231W, strain pep5, hits give low values",0.983
same,normalized growth,"S. cerevisiae deletion strains, locus YMR263W, strain SAP30, hits give low values",1.01
same,normalized growth,"S. cerevisiae deletion strains, locus YMR307W, strain GAS1, hits give low values",0.984
same,normalized growth,"S. cerevisiae deletion strains, locus YNL067W, strain RPL9B, hits give low values",0.998
same,normalized growth,"S. cerevisiae deletion strains, locus YNL071W, strain lat1, hits give low values",0.945
same,normalized growth,"S. cerevisiae deletion strains, locus YNL128W, strain TEP1, hits give low values",1.02
same,normalized growth,"S. cerevisiae deletion strains, locus YNL153C, strain GIM3, hits give low values",1.03
same,normalized growth,"S. cerevisiae deletion strains, locus YNL183C, strain NPR1, hits give low values",0.892
same,normalized growth,"S. cerevisiae deletion strains, locus YNL209W, strain ssb2, hits give low values",0.993
same,normalized growth,"S. cerevisiae deletion strains, locus YNL233W, strain BNI4, hits give low values",0.971
same,normalized growth,"S. cerevisiae deletion strains, locus YNL248C, strain rpa49, hits give low values",0.996
same,normalized growth,"S. cerevisiae deletion strains, locus YNL250W, strain rad50, hits give low values",0.998
same,normalized growth,"S. cerevisiae deletion strains, locus YNL271C, strain bni1, hits give low values",0.98
same,normalized growth,"S. cerevisiae deletion strains, locus YNL298W, strain CLA4, hits give low values",0.98
same,normalized growth,"S. cerevisiae deletion strains, locus YNL307C, strain MCK1, hits give low values",0.848 (active)
same,normalized growth,"S. cerevisiae deletion strains, locus YNL322C, strain KRE1 (second series), hits give low values",0.991
same,normalized growth,"S. cerevisiae deletion strains, locus YNL322C, strain KRE1, hits give low values",1
same,normalized growth,"S. cerevisiae deletion strains, locus YNR049C, strain mso1, hits give low values",0.992
same,normalized growth,"S. cerevisiae deletion strains, locus YNR052C, strain pop2, hits give low values",0.98
same,normalized growth,"S. cerevisiae deletion strains, locus YOL006C, strain TOP1, hits give low values",0.945
same,normalized growth,"S. cerevisiae deletion strains, locus YOL012C, strain htz1",0.969
same,normalized growth,"S. cerevisiae deletion strains, locus YOL147C, strain pex11, hits give low values",0.986
same,normalized growth,"S. cerevisiae deletion strains, locus YOR001W, strain rrp6, hits give low values",0.915
same,normalized growth,"S. cerevisiae deletion strains, locus YOR061W, strain CKA2, hits give low values",1.01
same,normalized growth,"S. cerevisiae deletion strains, locus YOR069W, strain VPS5, hits give low values",1.01
same,normalized growth,"S. cerevisiae deletion strains, locus YOR070C, strain gyp1, hits give low values",0.985
same,normalized growth,"S. cerevisiae deletion strains, locus YOR080W, strain dia2, hits give low values",0.97
same,normalized growth,"S. cerevisiae deletion strains, locus YOR083W, strain WHI5, hits give low values",0.982
same,normalized growth,"S. cerevisiae deletion strains, locus YOR106W, strain vam3, hits give low values",0.995
same,normalized growth,"S. cerevisiae deletion strains, locus YOR136W, strain idh2, hits give low values",0.975
same,normalized growth,"S. cerevisiae deletion strains, locus YOR144C, strain elg1, hits give low values",0.987
same,normalized growth,"S. cerevisiae deletion strains, locus YOR184W, strain ser1, hits give low values",0.899
same,normalized growth,"S. cerevisiae deletion strains, locus YOR231W, strain MKK1, hits give low values",0.92
same,normalized growth,"S. cerevisiae deletion strains, locus YOR265W, strain rbl2, hits give low values",0.982
same,normalized growth,"S. cerevisiae deletion strains, locus YOR270C, strain vph1, hits give low values",0.904
same,normalized growth,"S. cerevisiae deletion strains, locus YOR290C, strain snf2, hits give low values",0.998
same,normalized growth,"S. cerevisiae deletion strains, locus YOR316C, strain cot1, hits give low values",0.996
same,normalized growth,"S. cerevisiae deletion strains, locus YPL051W, strain arl3, hits give low values",0.949
same,normalized growth,"S. cerevisiae deletion strains, locus YPL055C, strain LGE1, hits give low values",1.02
same,normalized growth,"S. cerevisiae deletion strains, locus YPL078C, strain atp4, hits give low values",0.999
same,normalized growth,"S. cerevisiae deletion strains, locus YPL106C, strain sse1, hits give low values",0.991
same,normalized growth,"S. cerevisiae deletion strains, locus YPL240C, strain hsp82, hits give low values",0.988
same,normalized growth,"S. cerevisiae deletion strains, locus YPL241C, strain CIN2, hits give low values",1
same,normalized growth,"S. cerevisiae deletion strains, locus YPL256C, strain CLN2, hits give low values",0.902
same,normalized growth,"S. cerevisiae deletion strains, locus YPR119W, strain clb2, hits give low values",0.983
same,normalized growth,"S. cerevisiae deletion strains, locus YPR141C, strain kar3, hits give low values",0.994
same,normalized growth,"S. cerevisiae deletion strains, locus YPR163C, strain tif3, hits give low values",0.983
same,normalized growth,"S. cerevisiae deletion strains, locus YPR167C, strain met16, hits give low values",0.984
same,normalized growth,"S. cerevisiae deletion strains, strain wtn01, hits give low values",0.981
same,normalized growth,"S. cerevisiae strains, strain wild type, hits give low values",0.987
